The source of these data is PubChem BioAssay (NCATS).

Inconclusive results are not listed. Unmarked numbers belong to inactive results. Activity calls are given as the source filed them. Calls come from the whole dose curve; as a rule, active = well fitted cell-killing curve with a large enough effect; inconclusive = small, poorly fitted or top-dose-only effect; inactive = no such curve, though single readings can be large or run the other way.
Potency is the fitted concentration of half-maximal effect.

The assay in a line: qHTS of pediatric cancer cell lines to identify multiple opportunities for drug repurposing: Primary screen for SK-N-MC cells (AID 1347093). As to conditions: SK-N-MC viability, CellTiter-Glo luminescence, 48 h; series mostly up to 46 µM; activity change, negative = cytotoxic: at the top concentration. From the text:
Drug repurposing or repositioning has been offered as a strategy for drug development in oncology programs. This approach has special potential for childhood cancers and other rare or orphan diseases, where the expected return on new drug development has been a disincentive to pharmaceuticals.
In this project we exploit the poly-pharmacology of drugs to discover new indications via phenotypic screening of a panel of 19 well-characterized cell lines derived from solid tumors seen in children and adolescents. The goal is to identify approved drugs with previously unrecognized anticancer properties that has the potential to reveal new mechanisms and biological processes involved in carcinogenesis or drug resistance. We employed a titration-based paradigm (quantitative high-throughput screening or qHTS), where all compounds were tested at multiple concentrations for their effect on cell viability. Concentration-response curves (CRCs) were derived directly from the primary screen, and both potency and efficacy values were used to identify compounds with robust bioactivity profiles. We screened the NIH Chemical Genomics Center (NCGC) Pharmaceutical Collection (NPC) and Mechanism Interrogation Plate (MIPE) small molecule collections of approved and investigational compounds against these cell lines; and measured metabolically active cells after 48 hours of compound treatment as a proxy for cell viability.
Assay Submitter: Nathalia J. Martinez, National Center for Advancing Translational Sciences, National Institutes of Health, Rockville, MD, USA; email: natalia.martinez@nih.gov
[1] Shen, M et al. Quantitative high-throughput phenotypic screening of pediatric cancer cell lines identifies multiple opportunities for drug repurposing. Oncotarget 2017 Dec 19;9(4):4758-4772. PMID 29435139.
The cells were obtained from University of North Carolina (UNC), Pediatric Preclinical Testing Program (PPT), and Coriell Institute (CI).
qHTS cell viability assay:
Cells were assayed in growth media at a density of 500-1,000 cells/well. Five microliters of cells were dispensed into 1,536-well, white, solid-bottom, TC-treated plates (Greiner Bio One) using a multidrop dispenser and incubated at 37 degrees C, 5% CO2, under a humidified atmosphere for 5 hours. Twenty-three nanoliters of compounds and controls (neutral control DMSO or positive control bortezomib at final concentration of 2.3 µM) were subsequently transferred by Kalypsys pintool. For primary screens, the MIPE collection was tested at 11-point dilutions (final concentrations range from 0.78 nM to 46 µM) and the NPC collection at 8-point dilutions (final concentrations range from 0.59nM to 46 µM). Compounds tested in follow-up screens were assayed at 11-point dilutions. Cells were incubated for 48 hours, followed by addition of 3 uL of CellTiter-Glo (Promega). After a 15 min incubation at room temperature, samples were analyzed for luminescence intensity using a ViewLux High-throughput CCD imager equipped with clear filters.
(In general: qHTS replaces the single test concentration by a dilution series.)
`COc1cc([C@@H]2c3cc4c(cc3[C@@H](O[C@@H]3O[C@@H]5CO[C@@H](C)O[C@@H]5[C@H](O)[C@@H]3O)[C@H]3COC(=O)[C@H]23)OCO4)cc(OC)c1O`: the Potency is 0.469 µM (active).
Same read-out and setting: then `CN(C)c1ccccc1CN1CCCN(Cc2ccccc2N(C)C)C1c1ccncc1`, with 26.4 µM (active).
With `CCCCCCOC(=O)N=C(N)c1ccc(NCc2nc3cc(C(=O)N(CCC(=O)OCC)c4ccccn4)ccc3n2C)cc1`, the Potency is 29.6 µM (active).
For `O[C@@H](COc1cccc2ncccc12)CN1CCN(C2c3ccccc3[C@@H]3[C@H](c4ccccc42)C3(F)F)CC1` (stereo not given in full), the Potency is 9.35 µM (active).
Regarding `Cn1c(=O)c(Oc2ccc(F)cc2F)cc2cnc(NC3CCOCC3)nc21`, the “activity change, negative = cytotoxic” value was -10.2%.
For the compound `CC(=O)N1CCN(c2ccc(OCc3nn(C)c(C)c3-c3cccc4c(CCCOc5cc(C)c(Cl)c(C)c5)c(C(=O)O)n(Cc5cccnc5)c34)cc2)CC1`, the Potency was 4.18 µM (active).
As for `C[C@@H](N)c1ccc(C(=O)Nc2ccnc3[nH]ccc23)cc1`, the Potency is 26.4 µM (active).
On the same count and under the same terms, to `CC1(COc2ccc3c(c2)ncn3-c2ccc3cccc(N4CCC(N)CC4)c3n2)COC1` belongs 0.001 µM (active).
On to `CCOC(=O)N1CCN([N+]([O-])=NOc2cc(ON=[N+]([O-])N3CCN(C(=O)OCC)CC3)c([N+](=O)[O-])cc2[N+](=O)[O-])CC1`, for which the “activity change, negative = cytotoxic” value is -15%.
As to `Clc1ccc(C2(c3ccc(-c4cn[nH]c4)cc3)CCNCC2)cc1`, the Potency is 6.62 µM (active).
For the compound `CCCCCCCCCCCCCCCC(=O)O[C@H]1[C@@H](O)[C@@H](O)[C@@H]([C@H](NC(=O)[C@@H]2C[C@@H](CCC)CN2C)[C@H](C)Cl)O[C@@H]1SC`, the Potency is 18.7 µM (active).
As for `CCN(CC)CCCCNc1nc2cc(Cl)c(Cl)cc2nc1-c1ccc(-c2cccs2)s1`, the Potency was 13.2 µM (active).
As for `Cc1cccc(-c2[nH]c(C(C)(C)C)nc2-c2ccc3c(c2)OCO3)n1`, the Potency was 2.96 µM (active).
The same measure, in the same setting: to `Cc1c(C(=O)Nc2ccc(N3C[C@@H](C)O[C@@H](C)C3)nc2)cccc1-c1ccc(OC(F)(F)F)cc1` belongs 16.6 µM (active).
With `CC[C@H](C)n1cc(C)c2c(C(=O)NCc3c(C)cc(C)[nH]c3=O)cc(-c3ccc(N4CCNCC4)nc3)cc21`, the Potency was 0.59 µM (active).
As for `Cc1cc(C(C)Nc2ccccc2)c2nc(N3CCOCC3)cc(=O)n2c1` (stereo not given), the Potency is 0.132 µM (active).
For the compound `O=C(NC[C@H](O)CO)c1ccncc1Nc1ccc(I)cc1F`, the Potency was 5.26 µM (active).
On the same count and under the same terms, to `CSc1cccc(Nc2ncc3cc(-c4c(Cl)cccc4Cl)c(=O)n(C)c3n2)c1` belongs 0.0935 µM (active).
Turning to `COC(=O)N1CCN(Cc2cccc(NC(=O)Nc3ccc(C)nc3)c2F)CC1`, the “activity change, negative = cytotoxic” value is 18.2%.
`CC(C)C[C@H](NC(=O)c1cc2ccccc2s1)C(=O)N1CCN(C(=O)[C@H](CO)NS(=O)(=O)c2ccc(Cl)cc2Cl)CC1`: the Potency is 10.5 µM (active).
On to `CC(C)CN(C[C@@H](O)[C@H](Cc1ccccc1)NC(=O)O[C@H]1CO[C@H]2OCC[C@H]21)S(=O)(=O)c1ccc(N)cc1`, for which the Potency is 2.35 µM (active).
Same read-out and setting: then `C[C@@H]1CC=CC=CC=CC=C[C@@H](O[C@@H]2O[C@H](C)[C@@H](O)[C@H](N)[C@H]2O)C[C@@H]2O[C@](O)(C[C@@H](O)C[C@@H]3O[C@@H]3C=CC(=O)O1)C[C@H](O)[C@@H]2C(=O)O`, with 8.33 µM (active).
Regarding `O=C(O)c1nc(=O)[nH]c(=O)[nH]1`, the “activity change, negative = cytotoxic” value is -26.1% [at 16.1 µM].
For the compound `Oc1ccc(C=Cc2cc(O)cc(O)c2)cc1`, the Potency is 11.8 µM (active).
With `NC(=O)c1noc([C@H](CCCC2CCCCC2)CC(=O)NO)n1`, the Potency is 7.43 µM (active).
Consider `CCC(=C(CC)c1ccc(O)cc1)c1ccc(O)cc1`, for which the Potency is 4.18 µM (active).
Turning to `N#CC(=C1Nc2ccccc2S1)c1ccnc(OCc2ccc(CN3CCOCC3)cc2)n1`, the Potency was 0.0053 µM (active).
As to `NC1(C(=O)N[C@@H](CCO)c2ccc(Cl)cc2)CCN(c2ncnc3[nH]ccc23)CC1`, the Potency is 0.372 µM (active).
With `CC[C@H](NC(=O)[C@H](C)NC)C(=O)N1C[C@@H](O)C[C@H]1Cc1c(-c2[nH]c3cc(F)ccc3c2C[C@H]2C[C@H](O)CN2C(=O)[C@H](CC)NC(=O)[C@H](C)NC)[nH]c2cc(F)ccc12`, the Potency is 1.18 µM (active).
Still for that read-out and setting: then `Nc1nc(Cl)nc2c1ncn2[C@@H]1O[C@H](CO)[C@@H](O)[C@H]1F`, with 0.001 µM (active).
On the same count and under the same terms, to `CCC[C@H](Nc1nc(-c2ccc(NC(=O)NCC)c(OC)c2)ncc1C)c1cccnc1` belongs 0.0118 µM (active); to `CC(C)C[C@@H](C(=O)N[C@H](C(=O)OC1CCCC1)c1ccccc1)[C@H](O)C(=O)NO`, 18.7 µM (active).
`CO[C@H]1C=CO[C@@]2(C)Oc3c(C)c(O)c4c(O)c(c(C=NN5CCN(C)CC5)c(O)c4c3C2=O)NC(=O)C(C)=CC=C[C@H](C)[C@H](O)[C@@H](C)[C@@H](O)[C@@H](C)[C@H](OC(C)=O)[C@H]1C`: the activity change, negative = cytotoxic was -4.39% [at 9.22 µM].
Still for that read-out and setting: then `CCC=CC[C@H]1C(=O)CC[C@@H]1CC(=O)OC`, with -0.539%.
`CN(C)CCN(C)C(=O)c1ccc(NC(=O)Nc2ccc(-c3nc(N4CCOCC4)c4ccn(CC(F)(F)F)c4n3)cc2)cc1`: the Potency is 0.0264 µM (active).
With `C[C@@]1(C(=O)Nc2ccc(F)nc2)CCCN1c1nc(Nc2cc(C3CC3)[nH]n2)c2cccn2n1`, the Potency was 0.001 µM (active).
Take `CCNC(=O)CCCC=CC[C@@H]1[C@H](C=CC(O)CCc2ccccc2)[C@@H](O)C[C@@H]1O` (stereo not given in full): the “activity change, negative = cytotoxic” value was -4.47%.
Consider `COc1cc2ncn(-c3cc(OCc4ccccc4S(C)(=O)=O)c(C#N)s3)c2cc1OC`, for which the Potency was 13.2 µM (active).
For `CCCCC[C@H](O)C=C[C@H]1[C@H](O)CC(=O)[C@H]1CCCCCCC(=O)O`, the “activity change, negative = cytotoxic” value was -20.8%.
`OC[C@H]1O[C@@H](OCCc2ccc(O)cc2)[C@H](O)[C@@H](O)[C@H]1O`: the Potency is 26.4 µM (active).
